Some test systems named below: SR leukemia; RPMI-8226 leukemia; OVCAR-8 ovarian; OVCAR-5 ovarian; OVCAR-4 ovarian; SK-OV-3 ovarian; IGROV1 ovarian; OVCAR-3 ovarian; HS 578T breast; NCI/ADR-RES ovarian.
Test in all cases: NCI-60 one-dose screen, 48 h (100 = growth as untreated, 0 = no growth, -100 = all killed)
Holding throughout (settings): 10 µM unless noted

Here are results for twelve compounds from PubChem BioAssay (NCI).

About 83,000 compounds went through this panel and 20% of them were active in at least one assay; those are over-represented in the sample as a whole.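 Activity criterion: percent growth below 10, measured after cells in 96-well plates were exposed to a single compound concentration for 48 hours.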 Calls of active or inactive are those of the source.

With `COc1ccccc1N1CCN(C(=O)c2ccc3nc(NC(=O)c4ccc(NCCc5ccccc5)c([N+](=O)[O-])c4)sc3c2)CC1`, the growth was 3.74% (active) in the assay on SR leukemia; 92.3% (inactive) in the assay on RPMI-8226 leukemia; 81.6% (inactive) in the assay on OVCAR-8 ovarian; 93.6% (inactive) with OVCAR-5 ovarian; 2.92% (active) in the assay with OVCAR-4 ovarian; 92.4% (inactive) in the assay on SK-OV-3 ovarian. Further, the growth in the assay on IGROV1 ovarian was 91.8% (inactive); in the assay with OVCAR-3 ovarian it was 70.3% (inactive); in the assay on HS 578T breast, 48.5% (inactive); with NCI/ADR-RES ovarian it was 89.6% (inactive).

Turning to `COc1ccc(C(O)c2cc3c(N)c(C(=O)Nc4cccc(Br)c4C)sc3nc2C)cc1` (stereo not given), the growth in the assay with SR leukemia is 1.86% (active); in the assay with RPMI-8226 leukemia, 7.3% (active); with OVCAR-8 ovarian, 17.4% (inactive); in the assay with OVCAR-5 ovarian it was 39.6% (inactive); with OVCAR-4 ovarian it was 47.4% (inactive); with SK-OV-3 ovarian it was 30.8% (inactive). The growth was 24.8% (inactive) in the assay on IGROV1 ovarian, -14.4% (active) with OVCAR-3 ovarian, 21.8% (inactive) with HS 578T breast and 14.1% (inactive) in the assay on NCI/ADR-RES ovarian.

Regarding `CC(=O)[C@@H]1CC[C@]2(C(=O)n3ccnc3)CC[C@]3(C)[C@H](CC[C@@H]4[C@@]5(C)Cc6c([nH]c7ccccc67)C(C)(C)[C@@H]5CC[C@]43C)[C@@H]12`, the growth in the assay with SR leukemia was 77.7% (inactive); in the assay on RPMI-8226 leukemia, 72.7% (inactive); in the assay on OVCAR-8 ovarian, 90.7% (inactive); in the assay on OVCAR-5 ovarian, 105% (inactive); with OVCAR-4 ovarian, 85.2% (inactive); with SK-OV-3 ovarian it was 98.3% (inactive). In addition, the growth in the assay on IGROV1 ovarian is 42.6% (inactive); in the assay on OVCAR-3 ovarian, 79.5% (inactive); in the assay with HS 578T breast it was 87.1% (inactive); in the assay with NCI/ADR-RES ovarian, 90% (inactive).

Turning to `CC(O)(CO)c1ccccc1` (stereo not given), the growth in the assay with SR leukemia is 112% (inactive); with RPMI-8226 leukemia, 113% (inactive); in the assay on OVCAR-8 ovarian it was 100% (inactive); in the assay with OVCAR-5 ovarian, 94.9% (inactive); with OVCAR-4 ovarian it was 103% (inactive); in the assay with SK-OV-3 ovarian, 106% (inactive). Moreover, the growth with IGROV1 ovarian was 97.2% (inactive); in the assay on OVCAR-3 ovarian, 112% (inactive); in the assay with HS 578T breast, 100% (inactive); in the assay with NCI/ADR-RES ovarian, 103% (inactive).

For the compound `CN1C2CCC1CN(c1cnc(C(=O)Nc3cc(F)cc4cccnc34)cn1)C2`, the growth in the assay with SR leukemia is 22.4% (inactive); in the assay on RPMI-8226 leukemia it was 44.5% (inactive); with OVCAR-8 ovarian, 54.4% (inactive); in the assay on OVCAR-5 ovarian, 70.3% (inactive); in the assay on OVCAR-4 ovarian, 8.7% (active); in the assay with SK-OV-3 ovarian it was 81.9% (inactive). In addition, the growth with IGROV1 ovarian is 6.34% (active); in the assay on OVCAR-3 ovarian it was 20.4% (inactive); in the assay with HS 578T breast it was 54.6% (inactive); with NCI/ADR-RES ovarian it was 42.1% (inactive).

Consider `S=c1[nH]cccc1-c1nnc2n1Nc1nc3ccccc3cc1CS2`, for which the growth in the assay with SR leukemia is 95.7% (inactive); with RPMI-8226 leukemia, 99.2% (inactive); in the assay with OVCAR-8 ovarian, 98% (inactive); in the assay with OVCAR-5 ovarian, 96% (inactive); with OVCAR-4 ovarian it was 101% (inactive); with SK-OV-3 ovarian, 82.1% (inactive). The growth in the assay on IGROV1 ovarian is 90.7% (inactive); in the assay with OVCAR-3 ovarian it was 105% (inactive); with HS 578T breast, 96.4% (inactive); in the assay on NCI/ADR-RES ovarian, 98.2% (inactive).

For `Clc1ccc(N2N=C(c3cccc(Nc4ccncc4)c3)CC2c2ccccc2)cc1` (stereo not given), the growth in the assay on SR leukemia is 51.7% (inactive); in the assay on RPMI-8226 leukemia, 92.7% (inactive); in the assay with OVCAR-8 ovarian it was 94.5% (inactive); with OVCAR-5 ovarian, 90% (inactive); in the assay on OVCAR-4 ovarian it was 88.9% (inactive); with SK-OV-3 ovarian, 87.6% (inactive). The growth was 92.9% (inactive) in the assay with IGROV1 ovarian, 97.1% (inactive) in the assay on OVCAR-3 ovarian, 72.7% (inactive) in the assay with HS 578T breast and 101% (inactive) in the assay with NCI/ADR-RES ovarian.

In the case of `CC(=O)Nc1ccc(S(=O)(=O)NC2CCCCC2)cc1`, the growth in the assay on SR leukemia was 99% (inactive); with RPMI-8226 leukemia, 94.3% (inactive); with OVCAR-8 ovarian, 101% (inactive); with OVCAR-5 ovarian, 93.9% (inactive); in the assay on OVCAR-4 ovarian, 113% (inactive); in the assay on SK-OV-3 ovarian it was 97.3% (inactive). The growth in the assay on IGROV1 ovarian is 103% (inactive); in the assay with OVCAR-3 ovarian, 110% (inactive); with HS 578T breast, 92.7% (inactive); in the assay on NCI/ADR-RES ovarian, 99.7% (inactive).

Regarding `O=C(Nc1cccc(C2=NCCN2)c1)c1ccc(OCCCOc2ccc(C(=O)Nc3cccc(C4=NCCN4)c3)cc2)cc1`, the growth is 11.9% (inactive) with SR leukemia; -3.7% (active) in the assay on RPMI-8226 leukemia; 55% (inactive) in the assay on OVCAR-8 ovarian; 24.8% (inactive) with OVCAR-5 ovarian; 13.2% (inactive) in the assay with OVCAR-4 ovarian; 31.6% (inactive) with SK-OV-3 ovarian. The growth in the assay with IGROV1 ovarian is -40.2% (active); in the assay on OVCAR-3 ovarian it was 5.65% (active); in the assay with HS 578T breast, 35.6% (inactive); in the assay on NCI/ADR-RES ovarian, 104% (inactive).

Take `COc1cc2nc(-c3ccc(C(F)(F)F)cc3)cc(OCCCN3CCCCC3)c2cc1OC`: the growth in the assay with SR leukemia is 8.2% (active); in the assay with RPMI-8226 leukemia, 24.8% (inactive); in the assay with OVCAR-8 ovarian, 52.4% (inactive); in the assay with OVCAR-5 ovarian, 57.7% (inactive); in the assay with OVCAR-4 ovarian, 54.7% (inactive); in the assay with SK-OV-3 ovarian it was 77.8% (inactive). Further, the growth in the assay with IGROV1 ovarian is 31.8% (inactive); in the assay with OVCAR-3 ovarian, 60.1% (inactive); in the assay on HS 578T breast, 59.1% (inactive); in the assay on NCI/ADR-RES ovarian, 49.7% (inactive).

On to `C=C(C)[C@@H]1CC[C@]2(CO)CC[C@]3(C)[C@H](CC[C@@H]4[C@@]5(C)CCCNC(C)(C)[C@@H]5CC[C@]43C)[C@@H]12`, for which the growth in the assay with SR leukemia was -40.4% (active); with RPMI-8226 leukemia, -36.9% (active); in the assay with OVCAR-8 ovarian, 23.5% (inactive); in the assay with OVCAR-5 ovarian, 75% (inactive); with OVCAR-4 ovarian, 31.8% (inactive); with SK-OV-3 ovarian it was 92.2% (inactive). The growth is 36.3% (inactive) in the assay with IGROV1 ovarian, 44.4% (inactive) in the assay with OVCAR-3 ovarian, 46.8% (inactive) in the assay with HS 578T breast and 44.8% (inactive) in the assay on NCI/ADR-RES ovarian.

With `COc1ccc(/C(C)=N/NC(=O)CSc2nc3ccccc3c(=O)n2Cc2ccc(S(N)(=O)=O)cc2)c(OC)c1`, the growth with SR leukemia is 95.6% (inactive); in the assay with RPMI-8226 leukemia, 116% (inactive); with OVCAR-8 ovarian, 100% (inactive); with OVCAR-5 ovarian it was 99% (inactive); with OVCAR-4 ovarian, 101% (inactive); in the assay on SK-OV-3 ovarian, 114% (inactive). For the same compound, the growth was 104% (inactive) in the assay with IGROV1 ovarian, 111% (inactive) with OVCAR-3 ovarian, 102% (inactive) in the assay with HS 578T breast and 100% (inactive) in the assay on NCI/ADR-RES ovarian.
